PubChem BioAssay AID1076 (NMMLSC, 2008)
Active and inactive are the calls of the source.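 How the source made its calls: active means cell event count below 40, meaning activity score above 60 where score is 100 minus count; inactive means the rest.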

Experiment: LNCaP cell loss by flow event count, confirmation, cytotoxicity control for prostate differentiation activator project, single point (AID 1076);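 further: counts scatter-gated live cells after medium removal discards detached dead cells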
Conditions: flow cytometry event count, 4 d, stronger effect = lower value

SMILES	cell event count (at 100 µM)	cell event count (event count, at 10 µM)
Cc1ccc2c(c1)[C@@H]1CN(C)CC[C@@H]1N2C(=O)Nc1cccc(C(F)(F)F)c1	13 (inactive)	122
Cc1cc(OCC(=O)O)c2c3c(c(=O)oc2c1)CCCC3	175 (inactive)	157
C[C@H]1CCC/C=C/C2C[C@H](O)CC2[C@H](O)/C=C/C(=O)O1 (stereo not given in full)	23 (active)	26
Cc1nc2ccccc2c(=O)n1-c1ccc(F)cc1	282 (inactive)	155
CCn1c(=O)cc(OCC(=O)N2CCN(Cc3ccc4c(c3)OCO4)CC2)c2ccccc21	12 (inactive)	240
Clc1ccc(COC(Cn2ccnc2)c2ccc(Cl)cc2Cl)cc1 (stereo not given)	11 (inactive)	82
CCn1c(=O)cc(OCC(=O)N2CCC3(CC2)OCCO3)c2ccccc21	210 (inactive)	411
CCOc1ccc(C2SCC(=O)Nc3c2c(=O)[nH]n3C2CCCCCC2)cc1 (stereo not given)	18 (inactive)	101
Cc1ccc(Cn2c(C)c3cnn(CC(=O)N4CCC5(CC4)OCCO5)c(=O)c3c2C)cc1	66 (inactive)	202
O=C(COc1ccc2ccccc2c1)N1CCN(C2CCN(Cc3ccccc3)CC2)CC1	35 (inactive)	324
